Laboratory results: article PMC7862700, “An all-to-all approach to the identification of sequence-specific readers for epigenetic DNA modifications on cytosine”

Experiments:
Experiment in all cases: DAPPL (digital affinity profiling via proximity ligation, sequencing); 10 mM Tris-HCl pH 7.5, 50 mM NaCl, 1 mM DTT, 4% glycerol, room temperature, 30 min; GST-TFs on glutathione beads, 16-mer random dsDNA library, 0.1% formaldehyde crosslink after washing; high values mean tight binding
Conditions in all cases: protein: recombinant; tags: N-terminal GST; dsDNA, one strand shown
ERF = biological target: T1, ERF (Homo sapiens, UniProt P50548 1-548)
T1 sequence: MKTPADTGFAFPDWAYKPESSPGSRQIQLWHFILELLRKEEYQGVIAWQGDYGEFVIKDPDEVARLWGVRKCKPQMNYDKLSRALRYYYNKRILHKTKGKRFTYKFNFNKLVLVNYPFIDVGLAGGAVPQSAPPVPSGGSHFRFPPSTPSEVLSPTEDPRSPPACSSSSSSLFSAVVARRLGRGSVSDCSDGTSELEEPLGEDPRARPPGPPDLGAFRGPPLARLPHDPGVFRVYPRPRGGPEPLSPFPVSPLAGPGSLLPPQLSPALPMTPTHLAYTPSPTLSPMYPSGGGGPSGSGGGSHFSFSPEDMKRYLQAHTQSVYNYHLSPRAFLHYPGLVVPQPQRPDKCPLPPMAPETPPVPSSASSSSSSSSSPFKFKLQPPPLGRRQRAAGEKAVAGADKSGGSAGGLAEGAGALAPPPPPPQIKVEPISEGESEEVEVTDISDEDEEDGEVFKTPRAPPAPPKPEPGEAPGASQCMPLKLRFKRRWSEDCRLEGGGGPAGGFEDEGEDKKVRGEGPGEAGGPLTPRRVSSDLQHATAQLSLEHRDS
Method in brief: (§1)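 Binding signal is defined as a hexamer's read frequency for one factor over its frequency for the tag-only sample. To obtain reads, GST-fused human transcription factors were expressed in yeast, captured on glutathione beads, barcoded with DNA and pooled with that sample. Pools met 200 nmole of a 16-mer random double-stranded DNA library in Tris/NaCl/DTT/glycerol buffer for 30 min at room temperature before washing, 0.1% formaldehyde crosslinking, proximity ligation (BsaI/T4 ligase, 1 h, 37 °C), PCR and Illumina NextSeq500 sequencing.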

ETV3L = biological target: T2, ETV3L (Homo sapiens, UniProt Q6ZN32 1-361)
T2 sequence: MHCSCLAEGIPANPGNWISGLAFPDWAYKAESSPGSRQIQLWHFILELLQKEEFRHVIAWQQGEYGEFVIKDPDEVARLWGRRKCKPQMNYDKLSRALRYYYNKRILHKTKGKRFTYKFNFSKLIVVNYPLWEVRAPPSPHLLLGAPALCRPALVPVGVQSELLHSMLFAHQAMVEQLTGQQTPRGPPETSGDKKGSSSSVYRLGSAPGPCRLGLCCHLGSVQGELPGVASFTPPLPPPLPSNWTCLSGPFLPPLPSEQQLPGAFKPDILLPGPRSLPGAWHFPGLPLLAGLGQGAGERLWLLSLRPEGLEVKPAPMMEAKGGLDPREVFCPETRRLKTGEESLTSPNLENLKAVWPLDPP
Method in brief: as §1

ETS2 = biological target: T3, ETS2 (Homo sapiens, UniProt P15036 1-469)
T3 sequence: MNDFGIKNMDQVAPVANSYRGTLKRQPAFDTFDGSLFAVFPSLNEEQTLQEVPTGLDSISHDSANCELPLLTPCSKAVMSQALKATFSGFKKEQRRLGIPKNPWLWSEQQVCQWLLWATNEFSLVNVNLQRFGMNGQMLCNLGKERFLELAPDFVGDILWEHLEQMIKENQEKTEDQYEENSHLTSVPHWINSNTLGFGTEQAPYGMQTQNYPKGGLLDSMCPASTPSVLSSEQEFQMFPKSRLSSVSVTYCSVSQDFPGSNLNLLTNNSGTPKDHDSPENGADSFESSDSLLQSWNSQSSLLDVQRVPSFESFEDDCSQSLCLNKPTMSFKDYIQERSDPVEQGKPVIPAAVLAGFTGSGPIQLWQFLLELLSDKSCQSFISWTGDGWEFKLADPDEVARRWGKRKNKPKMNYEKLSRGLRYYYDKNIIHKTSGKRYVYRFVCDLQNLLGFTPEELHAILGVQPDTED
Method in brief: as §1

SPDEF = biological target: T4, SPDEF (Homo sapiens, UniProt O95238 1-335)
T4 sequence: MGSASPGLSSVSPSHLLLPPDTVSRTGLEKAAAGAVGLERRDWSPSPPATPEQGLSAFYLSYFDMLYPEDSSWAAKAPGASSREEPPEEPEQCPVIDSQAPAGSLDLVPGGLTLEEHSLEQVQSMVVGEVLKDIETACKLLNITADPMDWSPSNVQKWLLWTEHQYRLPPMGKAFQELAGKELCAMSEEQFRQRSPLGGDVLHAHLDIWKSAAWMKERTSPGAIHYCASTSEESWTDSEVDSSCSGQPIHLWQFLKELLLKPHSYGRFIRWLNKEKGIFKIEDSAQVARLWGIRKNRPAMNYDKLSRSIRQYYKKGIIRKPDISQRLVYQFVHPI
Method in brief: as §1

ETV7 = biological target: T5, ETV7 (Homo sapiens, UniProt Q9Y603 1-341)
T5 sequence: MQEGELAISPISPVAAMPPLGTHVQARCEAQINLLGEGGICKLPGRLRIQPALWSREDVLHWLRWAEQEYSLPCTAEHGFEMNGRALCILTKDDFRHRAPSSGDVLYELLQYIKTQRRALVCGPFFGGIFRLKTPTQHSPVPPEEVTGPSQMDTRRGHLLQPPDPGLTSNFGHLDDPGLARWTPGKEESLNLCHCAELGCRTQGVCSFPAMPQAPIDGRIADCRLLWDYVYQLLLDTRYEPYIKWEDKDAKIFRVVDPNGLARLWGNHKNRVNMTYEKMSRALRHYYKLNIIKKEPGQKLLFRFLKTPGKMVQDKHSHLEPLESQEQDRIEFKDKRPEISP
Method in brief: as §1

ELF5 = biological target: T6, ELF5 (Homo sapiens, UniProt Q9UKW6-2 1-255)
T6 sequence: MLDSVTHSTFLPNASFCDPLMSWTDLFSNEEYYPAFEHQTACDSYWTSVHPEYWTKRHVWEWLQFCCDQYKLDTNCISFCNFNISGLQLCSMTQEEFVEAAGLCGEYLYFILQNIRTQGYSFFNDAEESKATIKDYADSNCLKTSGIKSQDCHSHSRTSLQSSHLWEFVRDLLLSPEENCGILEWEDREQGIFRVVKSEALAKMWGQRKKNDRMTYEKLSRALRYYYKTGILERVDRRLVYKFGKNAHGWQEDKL
Method in brief: as §1

ETV3 = biological target: T7, ETV3 (Homo sapiens, UniProt P41162-2 1-143)
T7 sequence: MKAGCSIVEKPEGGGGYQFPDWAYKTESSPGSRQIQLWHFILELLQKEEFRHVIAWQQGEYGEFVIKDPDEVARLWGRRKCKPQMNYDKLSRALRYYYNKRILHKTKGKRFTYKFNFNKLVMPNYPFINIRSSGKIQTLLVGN
Method in brief: as §1

ETV6 = ETV6 (Homo sapiens, UniProt P41212 1-452)
Method in brief: as §1

Sequence of ETV6 (P41212 whole entry): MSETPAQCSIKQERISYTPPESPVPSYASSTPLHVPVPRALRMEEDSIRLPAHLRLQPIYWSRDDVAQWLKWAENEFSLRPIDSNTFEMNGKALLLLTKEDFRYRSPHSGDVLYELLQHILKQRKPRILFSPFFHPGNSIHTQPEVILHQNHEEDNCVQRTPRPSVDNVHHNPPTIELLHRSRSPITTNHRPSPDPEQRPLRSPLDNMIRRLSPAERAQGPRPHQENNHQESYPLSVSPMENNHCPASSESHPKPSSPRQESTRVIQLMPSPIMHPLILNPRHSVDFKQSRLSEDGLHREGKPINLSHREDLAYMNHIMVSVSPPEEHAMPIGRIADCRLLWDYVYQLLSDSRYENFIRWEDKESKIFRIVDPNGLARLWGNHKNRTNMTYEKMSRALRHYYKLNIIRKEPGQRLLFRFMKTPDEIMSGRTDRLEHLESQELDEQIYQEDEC

| Sequence | binding signal (ERF) | binding signal (ETV3L) | binding signal (ETS2) | binding signal (SPDEF) | binding signal (ETV7) | binding signal (ELF5) | binding signal (ETV3) | binding signal (ETV6) |
| --- | --- | --- | --- | --- | --- | --- | --- | --- |
| AAATGC | 1.27 fold enrichment (6-mer frequency, TF over GST control) | 1.26 fold enrichment (6-mer frequency, TF over GST control) | 1.25 fold enrichment (6-mer frequency, TF over GST control) | 1.3 fold enrichment (6-mer frequency, TF over GST control) | 1.34 fold enrichment (6-mer frequency, TF over GST control) | 1.33 fold enrichment (6-mer frequency, TF over GST control) | 1.18 fold enrichment (6-mer frequency, TF over GST control) | 1.35 fold enrichment (6-mer frequency, TF over GST control) |
| ACGGAA | 1.53 fold enrichment (6-mer frequency, TF over GST control) | 1.73 fold enrichment (6-mer frequency, TF over GST control) | 1.86 fold enrichment (6-mer frequency, TF over GST control) | 1.78 fold enrichment (6-mer frequency, TF over GST control) | 1.57 fold enrichment (6-mer frequency, TF over GST control) | 2.24 fold enrichment (6-mer frequency, TF over GST control) | 1.93 fold enrichment (6-mer frequency, TF over GST control) | 2.14 fold enrichment (6-mer frequency, TF over GST control) |
| GTTATG | 1.05 fold enrichment (6-mer frequency, TF over GST control) | 1.11 fold enrichment (6-mer frequency, TF over GST control) | 1.1 fold enrichment (6-mer frequency, TF over GST control) | 1.12 fold enrichment (6-mer frequency, TF over GST control) | 1.12 fold enrichment (6-mer frequency, TF over GST control) | 1.06 fold enrichment (6-mer frequency, TF over GST control) | 1.14 fold enrichment (6-mer frequency, TF over GST control) | 1.21 fold enrichment (6-mer frequency, TF over GST control) |
| TTTCTG | 1.44 fold enrichment (6-mer frequency, TF over GST control) | 1.29 fold enrichment (6-mer frequency, TF over GST control) | 1.37 fold enrichment (6-mer frequency, TF over GST control) | 1.46 fold enrichment (6-mer frequency, TF over GST control) | 1.39 fold enrichment (6-mer frequency, TF over GST control) | 1.42 fold enrichment (6-mer frequency, TF over GST control) | 1.3 fold enrichment (6-mer frequency, TF over GST control) | 1.46 fold enrichment (6-mer frequency, TF over GST control) |
| AGAAAT | 1.13 fold enrichment (6-mer frequency, TF over GST control) | 1.17 fold enrichment (6-mer frequency, TF over GST control) | 1.21 fold enrichment (6-mer frequency, TF over GST control) | 1.03 fold enrichment (6-mer frequency, TF over GST control) | 1.21 fold enrichment (6-mer frequency, TF over GST control) | 1.15 fold enrichment (6-mer frequency, TF over GST control) | 1.09 fold enrichment (6-mer frequency, TF over GST control) | 1.18 fold enrichment (6-mer frequency, TF over GST control) |
| CACATC | 1.39 fold enrichment (6-mer frequency, TF over GST control) | 1.41 fold enrichment (6-mer frequency, TF over GST control) | 1.38 fold enrichment (6-mer frequency, TF over GST control) | 2.09 fold enrichment (6-mer frequency, TF over GST control) | 1.38 fold enrichment (6-mer frequency, TF over GST control) | 1.42 fold enrichment (6-mer frequency, TF over GST control) | 1.49 fold enrichment (6-mer frequency, TF over GST control) | 1.5 fold enrichment (6-mer frequency, TF over GST control) |
| CCAAAT | 1.11 fold enrichment (6-mer frequency, TF over GST control) | 1.02 fold enrichment (6-mer frequency, TF over GST control) | 1.08 fold enrichment (6-mer frequency, TF over GST control) | 1.05 fold enrichment (6-mer frequency, TF over GST control) | 1.06 fold enrichment (6-mer frequency, TF over GST control) | 1.01 fold enrichment (6-mer frequency, TF over GST control) | 1.03 fold enrichment (6-mer frequency, TF over GST control) | 1.06 fold enrichment (6-mer frequency, TF over GST control) |
| AAGCTT | 1.29 fold enrichment (6-mer frequency, TF over GST control) | 1.31 fold enrichment (6-mer frequency, TF over GST control) | 1.19 fold enrichment (6-mer frequency, TF over GST control) | 1.14 fold enrichment (6-mer frequency, TF over GST control) | 1.38 fold enrichment (6-mer frequency, TF over GST control) | 1.31 fold enrichment (6-mer frequency, TF over GST control) | 1.2 fold enrichment (6-mer frequency, TF over GST control) | 1.3 fold enrichment (6-mer frequency, TF over GST control) |
| TACGGC | 1.32 fold enrichment (6-mer frequency, TF over GST control) | 1.26 fold enrichment (6-mer frequency, TF over GST control) | 1.22 fold enrichment (6-mer frequency, TF over GST control) | 1.18 fold enrichment (6-mer frequency, TF over GST control) | 1.13 fold enrichment (6-mer frequency, TF over GST control) | 1.2 fold enrichment (6-mer frequency, TF over GST control) | 1.21 fold enrichment (6-mer frequency, TF over GST control) | 1.2 fold enrichment (6-mer frequency, TF over GST control) |
